Compounds with a hit are over-represented: about 5.5% of the library has one in this group of screens.
Gal4-VP16 FLuc = VP16 counterscreen qHTS for inhibitors of ROR gamma transcriptional activity. Drosophila S2 Gal4-VP16 UAS-luciferase, luminescence, 20 h. Potency, µM (highest dose often 53.6 µM), without a hit: at the top dose activity, negative = inhibition, usual class: inhibitors. actives 3.5% (n = 310,000). AID 2546, 2010;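 further: Gal4-VP16 expression switched on by copper sulfate through the metallothionein promoter; potency means the concentration at half of the fitted maximal effect; on the % scale 0 is the no-effect control and ±100 the full control effect; nearly all actives have a fitted effect of over 50% in size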
MBNL1 CUG block = qHTS Assay for Inhibitors of MBNL1-poly(CUG) RNA binding; actives 0.036% (n = 280,000); Potency, µM (highest dose often 57.5 µM), without a hit: top-dose activity change, negative = inhibition, hits mostly inhibitors; Muscleblind-like protein 1 (Homo sapiens), Q9NR56; TR-FRET MBNL1-His/biotin-(CUG)12 binding, 665/545 ratio; active means well fitted inhibition curve with a large enough effect in the signal ratio, with a control signal flat, not every such curve was filed as active; inconclusive means small, poorly fitted or top-dose-only effect, or effect the other way, or a change in a side signal; inactive means no such curve, though single readings can be large or run the other way; the % refers to the signal ratio; further: potency means the concentration at half of the fitted maximal effect; on the % scale 0 is the no-effect control and ±100 the full control effect
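TR-FRET readout: Ex 340 nm, 665/545 nm emission ratio, normalized to buffer-only (basal) and MBNL1-(CUG)12 controls. Complex of MBNL1-His with Biotin-(CUG)12, compounds 92 nM–58 uM, incubated 60 min at room temperature.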
RORg inh = qHTS for inhibitors of ROR gamma transcriptional activity | actives 5.4% (n = 310,000) | Nuclear receptor ROR-gamma (Mus musculus), P51450 | Potency, µM (doses to about 53.6 µM), for inactives: top-dose activity change, negative = inhibition, most hits filed as inhibitors | Drosophila S2 Gal4-RORgamma UAS-luciferase reporter, 20 h; further: potency means the concentration at half of the fitted maximal effect; on the % scale 0 is the no-effect control and ±100 the full control effect; nearly all actives have a fitted effect of over 60% in size
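Using a luciferase readout, inhibitors were identified by reduced reporter activity in Drosophila cells coexpressing a copper-inducible Gal4–ROR gamma fusion and UAS-driven Photinus luciferase, incubated 20 hr after 700 uM copper sulfate.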
Six1-Eya2 blk = qHTS Assay for Inhibitors of the Six1/Eya2 Interaction; Homeobox protein SIX1 (Homo sapiens) + Protein phosphatase EYA2 (Homo sapiens), …; AlphaScreen GST-Six1/His-Eya2 binding, biochemical; hits give low values; activity change, % (test concentration not listed); actives 0.56% (n = 360,000); in the data active means activity change below about -65%; inconclusive means mostly about -30% to -63%; further: on the % scale 0 is the no-effect control and ±100 the full control effect
Target sequence (O00167 whole entry, looked up): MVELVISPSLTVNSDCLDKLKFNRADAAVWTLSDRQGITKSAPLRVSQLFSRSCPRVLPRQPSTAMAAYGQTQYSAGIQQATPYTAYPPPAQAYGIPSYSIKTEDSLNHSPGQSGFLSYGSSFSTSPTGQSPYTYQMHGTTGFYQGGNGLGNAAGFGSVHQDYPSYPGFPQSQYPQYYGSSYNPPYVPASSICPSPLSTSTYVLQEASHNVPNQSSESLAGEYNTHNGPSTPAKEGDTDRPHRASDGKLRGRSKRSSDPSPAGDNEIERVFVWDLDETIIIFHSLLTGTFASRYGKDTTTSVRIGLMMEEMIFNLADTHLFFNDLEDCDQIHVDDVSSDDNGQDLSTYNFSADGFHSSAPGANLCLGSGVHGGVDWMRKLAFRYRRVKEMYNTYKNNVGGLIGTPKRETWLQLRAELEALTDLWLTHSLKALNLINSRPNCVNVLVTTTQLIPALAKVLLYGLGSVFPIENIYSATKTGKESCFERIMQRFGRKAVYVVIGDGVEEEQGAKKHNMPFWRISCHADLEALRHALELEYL
Target sequence (Q15475 whole entry, looked up): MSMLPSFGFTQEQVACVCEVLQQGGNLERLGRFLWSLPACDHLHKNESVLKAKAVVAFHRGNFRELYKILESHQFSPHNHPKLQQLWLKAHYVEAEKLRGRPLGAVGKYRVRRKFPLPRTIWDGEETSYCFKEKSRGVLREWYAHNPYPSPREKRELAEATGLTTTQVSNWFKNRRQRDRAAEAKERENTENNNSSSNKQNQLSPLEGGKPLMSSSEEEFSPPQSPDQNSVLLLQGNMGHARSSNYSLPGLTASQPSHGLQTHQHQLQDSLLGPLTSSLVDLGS
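AlphaScreen with GST-Six1 and His-Eya2 (5X mix: 250 nM and 500 nM), glutathione donor and nickel acceptor beads; buffer 50 mM Tris pH 8.0, 300 mM NaCl, 1 mM TCEP; 1 h at 37 C in the dark.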
CtBP-E1A blk = qHTS Assay for Inhibitors of the CtBP/E1A Interaction. actives 0.49% (n = 340,000). AlphaScreen GST-E1A/His-CtBP binding, 1536-well; hits give low values. activity change, % (test concentration not listed). CtBP / adenovirus E1A interaction (AlphaScreen); in the data active means activity change below about -65%; inconclusive means mostly about -30% to -63%; further: on the % scale 0 is the no-effect control and ±100 the full control effect
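Homogeneous bead-based format: GST-tagged E1A captured on glutathione donor beads, His-tagged CtBP on nickel acceptor beads; compounds precede bead addition by 2 h at 37 °C.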
CBFb RUNX1 block = qHTS Assay for Compounds Blocking the Interaction Between CBF-beta and RUNX1 for the Treatment of Acute Myeloid Leukemia. Runt-related transcription factor 1 (Homo sapiens) + Core-binding factor subunit beta …. AlphaScreen CBFb-His/RUNX1-biotin binding, biochemical. Potency, µM (doses to about 59.8 µM), for inactives: at the top dose activity, negative = inhibition, actives largely listed as inhibitors. 230,000 tested, under 10 active; further: % of control where 0% means no effect
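CBF-beta (His) and RUNX1 (biotin), 30 nM each; 20 min preassociation; + compound, 15 min; + beads 50 ng each (Ni, streptavidin), 90 min; RT; AlphaScreen read.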
* = called active by the depositor; ? = inconclusive; . = not tested or not shown; ! = not confirmed by another sample; [ ] = dose if it differs, or a comment. Unless noted, the call rests on the fitted dose curve; in most records, active means well fitted curve in the direction sought with a large enough effect; inconclusive means small, poorly fitted or top-dose-only effect, or another doubt; inactive means no such curve, though single readings can be large; an effect the other way counts as inactive or inconclusive.

SMILES | Gal4-VP16 FLuc | MBNL1 CUG block | RORg inh | Six1-Eya2 blk | CtBP-E1A blk | CBFb RUNX1 block
O=C(N/N=C/c1cc([N+](=O)[O-])ccc1O)c1cccc(NC(=O)c2cccc(Cl)c2)c1 | ? | 13.5% | 4.47µM* | -2.1 | 3.6 | .
O=C(Nc1ccc2ccccc2c1)C(c1ccccc1)n1c(=O)c(-c2cc3ccccc3[nH]2)nc2ccccc21 (configuration not stated) | . | . | . | 33.3 | 20.1 | .
Cc1nc(-c2coc3cc(O)c(C)cc3c2=O)cs1 | ? | ? | -41.9% | -6.9 | 4.0 | 4.8%
O=C(N/N=C/c1ccc(N2CCCCC2)o1)c1ccccc1[N+](=O)[O-] | 8.91µM* | ? | ? | -21.7 | 0.7 | -5.9%
O=C(NC1=NCCS1)c1cccc(OC(F)F)c1 | -29.0% | -3.8% | 11.2µM* | 0.5 | 9.1 | 11.5%
O=C1NC(Cc2ccccc2)c2nc3ccc(Cl)cc3c(=O)n2-c2ncccc21 (configuration not stated) | . | . | . | -0.1 | -3.0 | .
C=C(C)CNC(=S)NN=C1c2ccccc2-c2ccccc21 | ? | 0.6% | 3.16µM* | -27.2 | 5.0 | -26.5%
O=C(CNS(=O)(=O)c1ccc(Br)s1)NCC1COc2ccccc2O1 (configuration not stated) | 12.6µM* | -7.3% | -16.9% | 4.6 | 8.9 | 3.3%
S=c1[nH]nc(-c2ccc(Cl)cc2)n1Cc1ccccc1 | 2.82µM* | 5.3% | 1.78µM* | -1.9 | 0.0 | 6.1%
CCc1nnc2c(N(C)S(=O)(=O)c3ccc(C)cc3)nc3ccccc3n12 | 17.2% | 2.5% | -9.0% | 3.8 | 3.7 | .
CCc1n[nH]c(=S)n1/N=C/C(C)=C\c1ccccc1 | 5.62µM* | 2.7% | 7.08µM* | 0.6 | . | .
Cc1ccc(Cn2ncc3c(NCCN(C)C)ncnc32)cc1 | 3.7% | -3.9% | 0.0% | -0.8 | . | .
Cc1[nH]n(-c2ccccc2)c(=O)c1/C=N/O | 3.55µM* | -4.3% | 2.51µM* | -1.3 | 7.7 | -0.7%
CCN(CC(=O)Nc1ccc(OC)cc1)C(=O)c1ccc([N+](=O)[O-])cc1 | -12.7% | ? | 10.5% | 13.4 | 7.8 | 0.0%
CCN(c1ccccc1)S(=O)(=O)c1ccc(C(=O)Nc2cccc(C)n2)cc1 | . | . | . | 3.5 | -10.0 | .
Cc1onc(-c2ccccc2Cl)c1C(=O)Nc1nnc(-c2ccc(F)cc2)s1 | -12.3% | 22.5% | ? | 1.7 | 6.5 | 1.6%
N#CCCN(C(=O)COc1ccc(C#N)cc1)c1ccc(F)cc1 | 2.6% | -0.2% | 33.6% | 1.3 | 10.2 | 6.4%
O=C(Nc1cnn(Cc2ccc(F)cc2)c1)c1noc2c1CCCC2 | 24.4%[10 µM] | -13.9% | ? | 0.9 | . | 1.3%
CCc1ccccc1NC(=S)NC1CC2CCC(C1)N2Cc1ccc(F)cc1 (configuration not stated) | ? | 0.9% | 7.08µM* | -12.1 | 2.0 | -2.0%
COc1ccc(-c2csc(N3CCC(c4ccccc4)C3)n2)cc1 (configuration not stated) | -6.0% | 3.6% | 11.2µM* | 5.5 | -0.7 | 8.0%
CN(C)c1ccc(C(c2ccc(N(C)C)cc2)c2ccc([N+](=O)[O-])cc2)cc1 | 3.0% | 12.4% | 0.1% | -83.1* | ? | .
COc1ccccc1-c1ccccc1C1=CC(=O)CC(C)(C)C1=O | . | . | . | 1.6 | 0.5 | .
COc1cccc(-c2cncnc2NCc2cccnc2)c1 | -6.2% | . | -0.2% | . | . | .
O=C(Nc1ccc2c(c1)OCO2)c1csc([C@@H]2C[C@H](O)[C@@H](CO)O2)n1 | . | . | . | 7.9 | -5.6 | .
CCCn1c(N)c(C(=O)CSc2ncn[nH]2)c(=O)n(C)c1=O | . | . | . | -12.0 | -3.5 | .
SMILES | Gal4-VP16 FLuc | MBNL1 CUG block | RORg inh | Six1-Eya2 blk | CtBP-E1A blk | CBFb RUNX1 block
O=C(Nc1ccc(S(=O)(=O)N2CCCC2)cc1)c1cccs1 | 2.0% | -1.4% | 36.4% | 25.0 | 13.7 | 6.9%
COc1ccc(-c2noc(CCC(=O)N3CCN(c4cccc(F)c4)CC3)n2)cc1 | . | . | . | 1.1 | -2.2 | .
CC(=O)N1N=C(c2ccco2)CC1c1ccco1 (configuration not stated) | 0.9% | 4.9% | ? | -0.1 | 1.8 | .
CCN(CC(=O)Nc1cc(C)nn1-c1nc(C)cc(C)n1)Cc1ccccc1 | 6.31µM* | -6.7% | 1.41µM* | 3.2 | -10.4 | -2.3%
C/C(=N\NC(=O)c1ccccc1)c1ccc(N2CCOCC2)cc1 | 4.1% | 0.3% | -0.7% | 5.3 | 0.3 | -2.3%
Cc1nc(N2CCOCC2)c2nc(-c3ccccc3)n(CC3CCN(C)CC3)c2n1 | -12.1% | . | -6.8% | . | . | 1.9%
Cc1ccc(-n2c(CNc3cccc(Cl)c3)n[nH]c2=S)cc1 | -14.8% | -5.8% | ? | -5.5 | 8.1 | 1.5%
C/C(=N\Nc1nc2ccccc2[nH]1)c1ccc(N2CCOCC2)cc1 | ? | 6.2% | 3.16µM* | ? | ? | -22.1%
Cc1ccc(-c2csc(NC(=O)C3=NN(C4CCS(=O)(=O)C4)C(=O)CC3)n2)cc1 (configuration not stated) | -2.6% | -5.7% | 10.9% | -2.7 | 0.5 | 16.0%
CCCCCCCCC(=O)N/N=C/c1ccccn1 | -7.8% | -3.1% | -88.3% | 3.1 | 7.4 | -3.6%
Cc1nnsc1C(=O)NNS(=O)(=O)c1cc(C(F)(F)F)cc(C(F)(F)F)c1 | 19.2% | -18.6% | 11.2µM* | 1.8 | 6.7 | 3.3%
CCOc1ccc(CNc2nc3ccccc3n2CCN2CCOCC2)cc1 | -5.8% | 0.4% | -12.1% | -0.5 | 2.7 | 2.0%
Cc1c(C(=O)NC(=S)NCC(C)C)oc2ccccc12 | ? | -4.5% | -30.1% | -12.1 | -0.6 | 8.9%
O=C(OCc1c(-c2ccccc2)ncc2ccccc12)c1ccco1 | . | . | . | 1.6 | -0.7 | .
COc1ccc(CC(=O)N/N=C/C=C/c2ccc3c(c2)OCO3)cc1OC | -17.8% | . | -14.8% | -68.8* | -17.7 | -6.4%
C=CCn1c(C2CCCCC2)n[nH]c1=S | ? | -2.9% | 3.98µM* | -7.5 | -2.8 | 7.9%
NC(=S)NN=C1CSSC1 | . | . | . | -93.9* | -89.2* | .
CN(Cc1ccccc1)C(=S)NC(=O)c1ccc(-c2ccccc2)cc1 | 0.0891µM* | 4.4% | 0.282µM* | 0.7 | 0.3 | -0.5%
CC(c1ccccn1)C(C)(O)C(C)c1ccccn1 (configuration not stated) | . | . | . | 1.0 | -0.2 | .
O=c1cnnc(N/N=C/c2ccc3c(c2)OCO3)[nH]1 | -3.4% | -8.3% | -15.0% | -10.8 | -14.1 | 9.7%
